PubChem BioAssay AID2576 (National Center for Advancing Translational Sciences (NCATS), 2010)
Results filed as inconclusive are left out. A call without a number means that no potency is given here. Activity calls are given as the source filed them. Calls come from the whole dose curve; as a rule, active = well fitted activation curve with a large enough effect; inconclusive = small, poorly fitted or top-dose-only effect, or effect the other way; inactive = flat fitted curve, though single readings scatter.

These compounds were tested against Pyruvate kinase PKM (Homo sapiens) (UniProt P14618) (assay: Secondary LDH Assay for Activators of Human Pyruvate Kinase M2 isoform: for Probe SAR). Conditions: purified hPK-M2, LDH-coupled NADH fluorescence kinetic; series mostly up to 58.4 µM.
Chain of Pyruvate kinase PKM (Homo sapiens) (P14618 whole entry, looked up, canonical isoform): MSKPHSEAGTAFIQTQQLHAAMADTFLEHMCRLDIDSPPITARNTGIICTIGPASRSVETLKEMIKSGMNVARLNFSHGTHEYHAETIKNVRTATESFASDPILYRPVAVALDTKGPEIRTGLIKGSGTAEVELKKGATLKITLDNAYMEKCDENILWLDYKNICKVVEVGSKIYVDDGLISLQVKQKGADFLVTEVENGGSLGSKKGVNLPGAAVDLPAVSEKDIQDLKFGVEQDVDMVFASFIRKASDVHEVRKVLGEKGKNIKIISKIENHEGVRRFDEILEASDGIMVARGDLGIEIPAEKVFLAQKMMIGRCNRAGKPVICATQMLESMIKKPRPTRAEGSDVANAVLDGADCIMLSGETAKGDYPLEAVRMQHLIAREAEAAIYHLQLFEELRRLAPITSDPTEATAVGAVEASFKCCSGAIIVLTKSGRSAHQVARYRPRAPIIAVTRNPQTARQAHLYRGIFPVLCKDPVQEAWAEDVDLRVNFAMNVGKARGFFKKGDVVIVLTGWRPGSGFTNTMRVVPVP
Excerpt: NIH Chemical Genomics Center [NCGC] Matthew G. Vander Heiden, M.D., Ph.D. [Harvard Medical School, 77 Avenue Louis Pasteur, Boston, MA 02115] NCGC Assay Overview: Human pyruvate kinase muscle 2 (hPK-M2)enzyme was supplied as a highly purified (>95% pure) preparation from Harvard Medical School and a secondary assay was used to evaluate compounds. This assay couples the formation of pyruvate from hPK-M2 using lactate dehydrogenase (LDH) and NADH. The depletion of NADH is followed in a fluorescent-based kinetic assay that follows the formation of pyruvate to lactate, as catalyzed LDH (described by Hannaert et al., 2002)1 Pyruvate kinase substrates, PEP and ADP, were present in the assay at 0.1 mM and 4 mM respectively. In this kinetic assay initial rates were determined by following the fluorescence of NADH depletion.
NCGC Assay Protocol Summary: Three uL of substrate mix (final concentration, 50 mM Tris-Cl pH 8.0, 200 mM KCl, 15 mM MgCl2, 0.1 mM PEP, 4.0 mM ADP, and 0.2 mM NADH) was dispensed into black-solid 1536 well plates. 23 nL of compounds were delivered by a pin tool and 1 uL of enzyme mix (final concentrations, 10 nM hPK-M2 and 1 uM of LDH) was added. Plates were immediately placed in ViewLux (Perkin Elmer) and NADH fluorescence was determined at 30 second exposure intervals for between 3 and 6 minutes. Data were normalized to the uninhibited and EC100 activation using known activators such as fructose-bis-phosphate.
For COc1ccc(OC2=NS(=O)(=O)c3ccccc32)cc1, the Potency was “inactive”. With Cc1cc(N2C(=O)c3ccccc3C2=O)n[nH]1 the Potency was “inactive”. With O=C1c2ccccc2C(=O)N1c1cc(=O)c2ccccc2[nH]1 the Potency was “inactive”. Cc1cccc(OC2=NS(=O)(=O)c3ccccc32)c1 was tested, and the Potency was “inactive”. In the case of CNc1cccc(S(=O)(=O)N2CCN(S(=O)(=O)c3ccc4c(c3)OCCO4)CC2)c1, the Potency is reported as “inactive”. For O=C1c2ccccc2C(=O)N1Cc1ccccc1, the Potency was “inactive”. For Cc1ccc2nc(-c3ccc(C)o3)c(NC3CCCC3)n2c1, the Potency was “inactive”. COc1ccccc1N1C(=O)c2ccccc2C1=O was tested, and the Potency was “inactive”. For Cc1ccc2nc(-c3ccncc3)c(Nc3ccccc3)n2c1, the Potency was “inactive”. Cc1cc(N2C(=O)c3ccccc3C2=O)no1 was tested, and the Potency was “inactive”. With Cc1ccc(NC(=O)c2ccc3c(c2)CCC(=O)N3)cc1C the Potency was “inactive”. CC(=O)N1CCCc2cc(S(=O)(=O)Nc3ccc(C)c(C)c3)ccc21 was tested, and the Potency was “inactive”. With O=C1CCc2cc(S(=O)(=O)Nc3ccc(F)cc3)ccc2N1 the Potency was “inactive”. CC(=O)Nc1cccc(S(=O)(=O)Nc2ccc(C)c(C)c2)c1 was tested, and the Potency was “inactive”. Cc1ccc(NS(=O)(=O)c2cc3c(cc2N(C)C)NC(=O)CC3)cc1C was tested, and the Potency was 1030 nM (active). In the case of O=C1c2ccccc2C(=O)N1c1cccc2ccncc12, the Potency is reported as “inactive”. In the case of O=C1CCc2cc(S(=O)(=O)Nc3ccccn3)ccc2N1, the Potency is reported as “inactive”. Cc1ccc(NS(=O)(=O)c2ccc3c(c2)CCCC(=O)N3)cc1C was tested, and the Potency was “inactive”. For O=C1CCc2cc(S(=O)(=O)Nc3ccncc3)ccc2N1, the Potency was “inactive”. With O=C1c2ccccc2C(=O)N1Cc1ccccn1 the Potency was “inactive”. With COc1cccc(Cn2ncc3c4sc(SC)cc4n(C)c3c2=O)c1 the Potency was 206 nM (active). With CC(=O)N1c2ccc(S(=O)(=O)Nc3ccc(C)c(C)c3)cc2CC1C (stereo not given) the Potency was “inactive”. In the case of Cc1ccc(NS(=O)(=O)c2cc3c(cc2N2CCCCC2)NC(=O)CC3)cc1C, the Potency is reported as “inactive”. In the case of O=C1c2ccccc2C(=O)N1Cc1ccncc1, the Potency is reported as “inactive”. For Cc1ccc(NS(=O)(=O)c2ccc(-c3ccccc3)cc2)cc1C, the Potency was “inactive”. With Cc1cc2c(s1)c1cnn(Cc3cc(F)ccc3F)c(=O)c1n2C the Potency was 447 nM (active). In the case of CCCCN1C(=O)c2ccccc2C1=O, the Potency is reported as “inactive”. With O=C1c2ccccc2C(=O)N1c1nccs1 the Potency was “inactive”. For COc1cc(N2C(=O)c3ccccc3C2=O)c2ncccc2c1, the Potency was “inactive”. Cc1ccc(C)c(OC2=NS(=O)(=O)c3ccccc32)c1 was tested, and the Potency was “inactive”. For Fc1ccccc1-c1ccc(-c2nc3ccc(Cl)cn3c2Nc2ccc(Cl)cc2)o1, the Potency was “inactive”. For O=C1c2ccccc2C(=O)N1c1cncc2ccccc12, the Potency was “inactive”. In the case of O=C1c2ccccc2C(=O)N1c1ccc2ccccc2n1, the Potency is reported as “inactive”. With CSc1cc2c(s1)c1cnn(Cc3cccc(O)c3)c(=O)c1n2C the Potency was 206 nM (active). In the case of Cc1ccc(NS(=O)(=O)c2cccc(F)c2)cc1C, the Potency is reported as “inactive”. For Cc1ccc(NS(=O)(=O)c2ccc(N3CCCC3=O)cc2)cc1C, the Potency was “inactive”. For Cc1ccccc1NS(=O)(=O)c1ccc2c(c1)CCC(=O)N2, the Potency was 6510 nM (active). With COc1cccc(N2C(=O)c3ccccc3C2=O)c1 the Potency was “inactive”. In the case of O=C1CCc2cc(S(=O)(=O)Nc3ccccc3Cl)ccc2N1, the Potency is reported as “inactive”. In the case of Cc1ccc(N[S+](=O)([O-])c2cc3c(cc2CCc2ccccc2)NC(=O)CO3)cc1C, the Potency is reported as “inactive”.
